PubChem BioAssay AID720513 (Broad Institute, 2013)
Screen size: about 2,100 compounds; about 480 (23%) were called active. Inconclusive results (about 5%) are left out.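 The calls were made as follows: active = fitted curve reaches 40% activation at or below the top valid concentration, in every replicate test; inconclusive = replicate tests disagree on the call; inactive = the rest, including activity in the opposite direction.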 A selection follows. Potency and affinity values are given separately.

Experiment: activators raising PGC1a acetylation in cells, dose response, cell-based, cherry-picked samples, set 6 (AID 720513);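 also: cells made to overexpress flag tagged PGC1a plus GCN5 acetyltransferase by viral infection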
Conditions: U2OS PGC1a acetylation AlphaLISA, overnight, 0 = neutral, -100 = inhibitor control; series mostly up to 19.5 µM; activation (acetylation increase): at the top concentration

Activation (acetylation increase), inactive:
COC(=O)c1[nH]c2ccc(F)cc2c1NS(=O)(=O)c1ccc(OC)cc1OC -6.12%, O=C(C[C@H]1CC[C@@H](NC(=O)c2ccccc2)[C@H](CO)O1)Nc1ccc(-c2ccccc2)cc1 -60.5%, COc1ccc(CCN2C(=O)N(c3ccc(OC)cc3)C(=O)C2CC(=O)Nc2ccccc2)cc1 (stereo not given) 0.037%, CC(=O)c1ccc(N2CCN(C(=O)c3ccc4nc[nH]c4c3)CC2)cc1 16.3%, Cc1[nH]c2ccccc2c1C(=O)/C=C/c1ccccc1 -28.1%, CSc1nsc(SC)c1NC(=O)Nc1ccccc1C 25.9%, O=C(CN1C(=O)NC2(CCc3ccccc32)C1=O)c1ccc(Br)cc1 (stereo not given) 31% [at 10 µM], COCc1c(C(=O)Nc2cccc(S(=O)(=O)N3CCCCC3)c2)oc2ccccc12 21.3%, CC1CCN(S(=O)(=O)c2ccc(Oc3ccc([N+](=O)[O-])cc3)cc2)CC1 36%, CCOc1ccc(NC(=O)c2cccc3c2C(=O)N(CCOC)C3)cc1 1.21%, COc1cccc(NC(=O)c2ccccc2-c2ccccc2C(=O)O)c1 11.2%, Cc1c(NC(=O)COC(=O)c2ccccc2O)c(=O)n(-c2ccccc2)n1C 15.7%, C[C@H]1CN([C@@H](C)CO)C(=O)Cc2cc(NS(C)(=O)=O)ccc2O[C@@H]1CN(C)Cc1ccc2c(c1)OCO2 1.57%, C[C@@H]1CN([C@H](C)CO)C(=O)Cc2cc(NC(=O)Nc3ccccc3)ccc2O[C@H]1CN(C)Cc1ccccc1 5.21% [at 21 µM], C[C@@H]1CN([C@H](C)CO)C(=O)Cc2cc(NC(=O)Cc3ccccc3)ccc2O[C@@H]1CN(C)S(C)(=O)=O 14.9%, C[C@H]1CN([C@@H](C)CO)C(=O)Cc2cc(NC(=O)Nc3ccccc3)ccc2O[C@@H]1CN(C)Cc1ccccc1 -36.2%, C[C@H]1CCCCO[C@H](CN(C)Cc2ccc3c(c2)OCO3)[C@@H](C)CN([C@@H](C)CO)C(=O)c2cc(NC(=O)Nc3ccc(C(F)(F)F)cc3)ccc2O1 -95.8%, Cc1ccccc1Cn1cnc2c(nnn2Cc2ccc(F)cc2)c1=O -4.71%, O=C1Nc2c(Br)cc(Br)c3cccc1c23 1.42%, C[C@@H]1CN([C@@H](C)CO)C(=O)c2cc(C#CCN(C)C)cnc2O[C@@H]1CN(C)S(=O)(=O)c1cn(C)cn1 15.9%, COc1ccc(-c2cnc3c(c2)C(=O)N([C@H](C)CO)C[C@H](C)[C@H](CN(C)S(=O)(=O)c2cccs2)O3)cc1 4.64%, COc1ccc(S(=O)(=O)N(C)C[C@@H]2Oc3ncc(-c4ccccc4)cc3C(=O)N([C@H](C)CO)C[C@@H]2C)cc1 24% [at 21 µM], C[C@H]1CN([C@@H](C)CO)C(=O)c2cc(-c3cccc(C(=O)N(C)C)c3)cnc2O[C@@H]1CN(C)S(=O)(=O)c1ccc(F)cc1 -3.94%, O=C(C[C@H]1C[C@H]2c3cc(NC(=O)C4CCC4)ccc3O[C@H]2[C@H](CO)O1)NCc1ccc(-c2ccccc2)cc1 14%, O=C1c2ccsc2SCCN1Cc1cccc(Cl)c1 -1.83%, Cc1cccc(N2C(=O)C(Cl)=C(N3CCOCC3)C2=O)c1 -2.12%, O=S(=O)(c1cccs1)N1CCCCN2[C@H](CO)[C@H](c3ccc(/C=C/c4ccccc4)cc3)[C@H]2C1 -41.3%, O=C(NC[C@@H]1N[C@@H](CO)[C@H]1c1ccc(C2=CCCCC2)cc1)c1ccc(F)cc1 21.8%, C[C@H](CO)N1C[C@H](C)[C@@H](CN(C)Cc2ccccc2F)Oc2ncc(Br)cc2C1=O 9.64%, O=S(=O)(Nc1ccccc1N1CCCCC1)c1ccc(F)cc1 29.9%, CCCN(CCC)S(=O)(=O)c1ccc(C(=O)Nc2nnc(CSC)o2)cc1 -2.17%, Cc1noc(C)c1S(=O)(=O)Nc1ccc2c(c1)C(=O)N([C@@H](C)CO)C[C@@H](C)[C@@H](CN(C)S(=O)(=O)c1ccccc1)O2 15%, O=S(=O)(C/C(=C/CO)S(=O)(=O)c1ccccc1)c1ccccc1 -51.6%, CCN(C(=O)CN1CCN(c2ccccc2O)CC1)c1c(N)n(Cc2ccccc2)c(=O)[nH]c1=O 1.96%, CO[C@H](CN(C)S(=O)(=O)c1ccc(Cl)cc1)[C@H](C)CN([C@H](C)CO)S(=O)(=O)c1cccc(Cl)c1 43.3% [at 18 µM], OCC1OC(Oc2c(Br)cc(Br)cc2Br)C(O)C(O)C1O (stereo not given) 15.7%, CCc1ccc(C(=O)CN(C#N)c2nc(C)cc(C)n2)cc1 -61%, COc1ccc(Cn2nnnc2CN(Cc2cc3ccc(C)cc3[nH]c2=O)C2CCCC2)cc1 -14.1%, COc1ccccc1NS(=O)(=O)c1cc(NC(=O)c2[nH]c(C)c(C(C)=O)c2C)ccc1N1CCOCC1 38.3%, CCCCCCNC(=O)O[C@@]12CN(S(=O)(=O)c3ccc(C)cc3)C[C@]1(O)Cn1c(=O)n(CCCCCC)c(=O)n1C2 -18.4%, O=C(Nc1cccc(Cl)c1)Nc1ccc2c(c1)OCO2 8.19%, O=C(O)c1cc(-c2ccc3c(c2)OCO3)nc2ccccc12 -21.2%, COc1ccc(NC(=O)[C@H](Cc2c[nH]c3ccccc23)NC(=O)[C@@H]2Cc3ccccc3CN2)cc1 3.84%, Clc1ccc2nc(COc3ccccc3)[nH]c2c1 35%, C[C@@H]1CN([C@H](C)CO)C(=O)c2cc(NC(=O)CCCCCC(=O)Nc3ccccc3N)ccc2O[C@H]1CN(C)S(=O)(=O)c1ccc(Cl)cc1 12.1%, C[C@H](CO)N1C[C@H](C)[C@@H](CN(C)Cc2ccc(C(F)(F)F)cc2)OCc2cnnn2CCCC1=O -39.1%, COc1ccc(C(NC(=O)c2c(F)c(F)c(F)c(F)c2F)c2ccccc2)cc1 (stereo not given) -107%, CO[C@@H]1CN(C)C(=O)c2ccc(NS(C)(=O)=O)cc2OC[C@@H](C)N(Cc2nccs2)C[C@@H]1C 9.44%, O=C(C[C@@H]1C[C@@H]2c3cc(NC(=O)C4CCC4)ccc3O[C@@H]2[C@@H](CO)O1)NCc1ccc(-c2ccccc2)cc1 16.7% [at 21 µM], CC1=C(Cl)C2=NS(=O)(=O)CCN2C=C1Cl -15.2%, O=C(c1ccc(Cl)cc1)C(Cn1cncn1)C(Sc1ccccc1)c1ccccc1 (stereo not given) -26% [at 10 µM], CCCNC(=O)N(C)C[C@H]1Oc2cc(C#CCC(C)C)ccc2S(=O)(=O)N([C@@H](C)CO)C[C@H]1C -22.8%, COc1cc(CCC(=O)Nc2cc(C)cc(C)c2)cc(OC)c1OC 27.5%, Cc1ccc(S(=O)(=O)N(CC2CO2)c2ccccc2[N+](=O)[O-])cc1 (stereo not given) 7.63%, CC(C)c1ccccc1NC(=O)Cn1c(-c2ccccc2Cl)nc2ccccc21 7.14%, O=S(=O)(O)c1nc2ccccc2n1Cc1ccc(Cl)cc1 16% [at 10 µM], O=S(=O)(c1ccc(N2CCC(c3ccc(Cl)cc3)=N2)cc1)N(CCO)CCO -6.7%, COc1cccc(N2C(=NC(=O)c3ccccc3)SC3CS(=O)(=O)CC32)c1 (stereo not given) -1.74%, CCOC(=O)c1ccc2[nH]c(C)c(CN3CCN(C)CC3)c(=O)c2c1 20.5%, CC(Sc1nnc(N)s1)C(=O)Nc1ccc2c(c1)OCO2 (stereo not given) -0.09%, CCCN(C)C[C@H]1Oc2cc(C#Cc3ccc(OC)cc3)ccc2S(=O)(=O)N([C@@H](C)CO)C[C@H]1C -59.5%, C[C@H](CO)N1C[C@H](C)[C@H](CN(C)C(=O)C2CCCCC2)Oc2cc(-c3ccccc3)ccc2S1(=O)=O -2.64%, Cc1cc(N)c2cc(NC(=O)/C=C/c3ccccc3Cl)ccc2n1 -96.7%, COc1ccc(-c2cn[nH]c2-c2ccc(O)cc2O)cc1 -6.54%, O=C(CCCc1cccs1)NCCc1c[nH]c2ccccc12 13.6%, O=C(CN1C(=O)C2C3CC(C(Br)C3Br)C2C1=O)OCC(=O)c1cccc([N+](=O)[O-])c1 (stereo not given) 20.3%, CC1=C(C(=O)OC(C)(C)C)C(c2ccc3ccccc3c2)NC(=O)N1C (stereo not given) 28.9%, O=C(Cn1cc(C(=O)c2cccs2)c2ccccc21)NCC1CCCO1 (stereo not given) 20.3%, O=C(O)Cn1cc(C(=O)C(F)(F)F)c2ccccc21 -17.3%, Cc1ccc(C(=O)Nc2nc(=O)n(C(=O)CC(C)C)s2)cc1 -21.6%, CN(C)c1ccc(/C=N/N(CCC#N)C2=NS(=O)(=O)c3ccccc32)cc1 30.6%, COc1ccccc1C(=O)N1C(CC(=O)Nc2cc(Cl)ccc2C)C(=O)NC2CCCCC21 (stereo not given) 35.7%, O=C(COc1ccccc1Cl)Nc1ccc(Cl)cn1 -9.22%, Cc1ccc(Sc2ncnc3onc(C)c23)c(C)c1 23.8%, Cc1ccccc1CS(=O)(=O)c1nnc([C@H](CC(C)C)NC(=O)OC(C)(C)C)o1 -78.1%, COc1ccc(S(=O)(=O)N2CCC(C(=O)N3CCC(C(N)=O)CC3)CC2)cc1Cl 19.4%, Cc1ccc(CN2CC(C(=O)N3CCN(S(=O)(=O)c4cccc(F)c4)CC3)CC2=O)cc1 (stereo not given) -5.88%, CC(C)CC#Cc1ccc2c(c1)O[C@H](CN(C)C(=O)Cc1ccccc1)[C@H](C)CN([C@H](C)CO)S2(=O)=O 20.7%, COCCn1c(C)c(C)c2c(NCCc3ccccc3)ncnc21 11.3%, O=CNCCc1nc2ccccc2n1CCc1ccccc1 15.8%, CN1CCN(C2=C(Cl)C(=O)N(CCc3ccccc3)C2=O)CC1 -19.5%, COCCNC(=O)CSc1nc2c(n1-c1ccccc1)CCCC2 0.562%, C[C@@H]1CN([C@H](C)CO)C(=O)c2cccc(NC(=O)C3CCCCC3)c2O[C@@H]1CN(C)CC1CCCCC1 15.4%, CCOC(=O)c1ccc(-c2c(-c3cc(OC)c(OC)c(OC)c3)noc2C)cc1F 1.34%, O=C(C[C@@H]1C=C[C@@H](NC(=O)Nc2ccc(F)cc2)[C@@H](CO)O1)NCCN1CCCC1 24%, CC(C)c1nc2sc3c(NCc4ccco4)ncnc3c2c2c1COC(C)(C)C2 31.6%, COc1cccc(-n2c(Cc3cc(=O)[nH]c(=O)[nH]3)nnc2SCc2cccc(C(F)(F)F)c2)c1 7.56%, Cc1cccc(-c2ccc(C3[C@@H]4CN(C(=O)Nc5ccc(C(F)(F)F)cc5)C[C@H]3N4)cc2)c1 (stereo not given in full) -88.7% [at 21 µM], O=C(Nc1ccc(F)cc1)c1sc2cc(C(F)(F)F)cnc2c1-c1cccs1 27.7%

outcome, inactive:
Cc1ccc(-c2ccc(C3[C@@H]4CN(C(=O)Nc5ccc(C(F)(F)F)cc5)C[C@H]3N4)cc2)cc1 (stereo not given in full)
